This is a sample that favours compounds with a hit; in the whole collection about 9% have one here.
Luc counter: Kinase-Glo luciferase inhibition (counter-screen). Q27757. Kinase-Glo luciferase, ATP luminescence, 8 min. Potency, µM (doses to about 38.3 µM), most hits filed as inhibitors. actives 0.28% (n = 200,000). AID 1379; active means well fitted curve in the direction sought with a large enough effect; inconclusive means small, poorly fitted or top-dose-only effect, or another doubt; inactive means no such curve, though single readings can be large; an effect the other way counts as inactive or inconclusive; further: nearly all actives have a fitted effect of over 60% in size
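Substrate mix (final 50 mM imidazole pH 7.2, 50 mM KCl, 7 mM MgCl2, 10 uM ATP, 0.01% Tween 20, 0.05% BSA) plus pin-tool compound, then Kinase-Glo detection mix; 8 min ambient, luminescence read.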
HPGD inh: inhibitors of human 15-hydroxyprostaglandin dehydrogenase (HPGD) | P15428 | purified HPGD, NADH fluorescence kinetic, PGE2 substrate | Potency, µM, hits mostly inhibitors | actives 4.3% (n = 150,000)
Target sequence (P15428 whole entry, looked up): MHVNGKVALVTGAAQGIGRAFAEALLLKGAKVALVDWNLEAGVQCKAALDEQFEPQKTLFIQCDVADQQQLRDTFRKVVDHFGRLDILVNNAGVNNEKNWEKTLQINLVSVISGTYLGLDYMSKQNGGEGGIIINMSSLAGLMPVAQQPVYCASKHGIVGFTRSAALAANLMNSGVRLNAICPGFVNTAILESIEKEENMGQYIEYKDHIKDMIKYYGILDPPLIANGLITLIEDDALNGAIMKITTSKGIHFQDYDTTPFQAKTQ
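NADH formation kinetics: reaction with 30 uM PGE2 and 1 mM NAD+ (final), 20 nM enzyme, Tris-HCl pH 8 with Tween 20, after 15 min compound preincubation at room temperature. Fluorescence change, last versus first of five reads.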
ALDH1A1 inh: ALDH1A1 (human) enzyme inhibition | Purified ALDH1A1, NADH fluorescence, propionaldehyde substrate | actives 7.3% (n = 220,000) | P00352 | Potency, µM (top dose mostly 75.3 µM), usual class: inhibitors
Target sequence (P00352 whole entry, looked up): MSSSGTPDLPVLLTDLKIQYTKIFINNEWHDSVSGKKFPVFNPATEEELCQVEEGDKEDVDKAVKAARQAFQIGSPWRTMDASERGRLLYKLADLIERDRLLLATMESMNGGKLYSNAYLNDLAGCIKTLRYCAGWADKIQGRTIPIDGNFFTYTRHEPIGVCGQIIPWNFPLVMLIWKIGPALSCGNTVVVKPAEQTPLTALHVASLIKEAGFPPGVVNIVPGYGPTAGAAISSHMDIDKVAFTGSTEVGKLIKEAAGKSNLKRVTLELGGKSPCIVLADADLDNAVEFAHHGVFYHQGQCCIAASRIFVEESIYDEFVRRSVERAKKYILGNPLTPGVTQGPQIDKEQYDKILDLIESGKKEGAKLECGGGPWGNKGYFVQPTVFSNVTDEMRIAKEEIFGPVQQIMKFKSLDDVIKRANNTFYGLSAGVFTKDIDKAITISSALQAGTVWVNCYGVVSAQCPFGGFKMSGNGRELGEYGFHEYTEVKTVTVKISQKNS
Lamin A splicing: modulators of lamin A splicing. HeLa LMNA splicing GFP/RFP minigene ratio, 48 h. Potency, µM (top dose mostly 46.1 µM), hits mostly inhibitors. actives 0.01% (n = 200,000); active means well fitted inhibition curve with a large enough effect in the signal ratio, with a control signal flat, not every such curve was filed as active; inconclusive means small, poorly fitted or top-dose-only effect, or effect the other way, or a change in a side signal; the % refers to the signal ratio
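Read-out is the ratio of GFP to DsRed2 object intensity, acquired by 488 nm laser-scanning cytometry on HeLa lamin A-EGFP minigene reporter cells. Compound incubation 48 hrs at 37 °C in Opti-MEM with 2% FBS; DMSO 0.5% final.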
IMPase Li cell: membrane-permeable IMPase blocker, potentiated with lithium | CHO-M1 cells, IP1 TR-FRET (IP-One), carbachol + lithium | Potency, µM (titrated, usually from 59.4 µM), most hits filed as inhibitors | actives 0.35% (n = 210,000); active means well fitted curve in the direction sought with a large enough effect; inconclusive means small, poorly fitted or top-dose-only effect, or another doubt; inactive means no such curve, though single readings can be large; an effect the other way counts as inactive or inconclusive;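 further: IP1 builds up when IMPase is blocked and the TR-FRET signal falls; nearly all actives have a fitted effect of over 50% in size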
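Concentration–response in CHO-M1 cells, lithium-potentiated; 30 min at 37C. IP1 detected by competitive TR-FRET after 10 min lysis at RT. Hill-fitted AC50.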
A number is an active result; [ ] = remark or other dose. Unless noted, the call rests on the fitted dose curve; in most records, active means well fitted inhibition curve with a large enough effect (not every such curve was filed as active); inconclusive means small, poorly fitted or top-dose-only effect, or another doubt; inactive means no such curve, though single readings can be large or run the other way.

Results for Fc1ccc(-c2nnc3n2CCCCC3)cc1 ?
Luc counter: inactive; ALDH1A1 inh: inactive; Lamin A splicing: inactive; IMPase Li cell: inactive

Results for C=CCn1c(C)cc(C(=O)COc2ccc(S(=O)(=O)N3CCCC3)cc2[N+](=O)[O-])c1C ?
Luc counter: inactive; HPGD inh: inactive; ALDH1A1 inh: 5µM; Lamin A splicing: inactive; IMPase Li cell: inactive

Results for CN(Cc1ccccc1)C(=C(Cl)Cl)C(=C1NCCN1)[N+](=O)[O-] ?
Luc counter: inactive; ALDH1A1 inh: inconclusive; IMPase Li cell: inactive

Results for CC1(C)CC(=O)C(N=Nc2ccc(-c3ccccc3)cc2)=C(O)C1 ?
Luc counter: inactive; ALDH1A1 inh: inconclusive; Lamin A splicing: inactive; IMPase Li cell: inactive

What do the screens show for `CCOC(=O)CSC1=C(C#N)C(c2ccc(C)cc2)C2=C(CCCC2=O)N1` (stereo not drawn)?
Luc counter: inactive; HPGD inh: inactive; ALDH1A1 inh: inconclusive; Lamin A splicing: inactive; IMPase Li cell: inactive

How did CO[C@H]1COC(=O)[C@H](C)NC(=O)[C@@H](C)COC(=O)[C@H]2CCCN2C(=O)C/C=C\[C@H]1C do in these assays?
ALDH1A1 inh: inactive[13.5 µM]

How did COc1ccc(C2Nc3ccccc3C(=O)N2NS(=O)(=O)c2ccccc2)cc1 (stereo not drawn) do in these assays?
Luc counter: inactive; ALDH1A1 inh: inconclusive; Lamin A splicing: inactive; IMPase Li cell: inactive

How did Cc1ccc(N=CC2=C(O)CC(C)(C)CC2=O)nc1 do in these assays?
Luc counter: inactive; HPGD inh: inactive; ALDH1A1 inh: inconclusive; Lamin A splicing: inactive; IMPase Li cell: inactive

How did CC(=O)OC1CC2C(C)(C)CCC(=O)[C@@]2(C)C2CC[C@@]3(C)C(c4ccoc4)OC(=O)C4OC43[C@]12C (stereo partly drawn) do in these assays?
Luc counter: inactive; HPGD inh: inactive; ALDH1A1 inh: inactive; IMPase Li cell: inactive

Results for O=C(c1ccc(-n2c(SCc3cccc(F)c3)nc3ccccc3c2=O)cc1)N1CCOCC1 ?
Luc counter: inactive; HPGD inh: inactive; ALDH1A1 inh: 0.32µM; Lamin A splicing: inactive; IMPase Li cell: inactive

What do the screens show for `Fc1ccc(NC(=S)NCCc2ccccc2)c(F)c1F`?
Luc counter: inactive; HPGD inh: 25µM; ALDH1A1 inh: inconclusive; Lamin A splicing: inactive; IMPase Li cell: inactive

Results for CO/C([O-])=N/c1c[n+](-c2ccc(Cl)cc2)no1 ?
Luc counter: inactive; HPGD inh: inactive; ALDH1A1 inh: inconclusive; Lamin A splicing: inactive; IMPase Li cell: inactive

Results for COc1ccccc1N1CCN(CCC(=O)Nc2ccc3c(c2)OCO3)CC1 ?
Luc counter: inactive; HPGD inh: inactive; ALDH1A1 inh: inactive; Lamin A splicing: inactive; IMPase Li cell: inactive

How did COc1cc(/C=C\C(=O)N2CCC=CC2=O)cc(OC)c1OC do in these assays?
Luc counter: inactive; HPGD inh: inactive; ALDH1A1 inh: inconclusive; Lamin A splicing: inconclusive; IMPase Li cell: inactive

What do the screens show for `Cc1cc(/C=N/NC(N)=S)c(C)n1-c1cccc(Cl)c1`?
Luc counter: inactive; ALDH1A1 inh: 25µM; Lamin A splicing: inactive; IMPase Li cell: inactive

How did Cc1nc(Nc2nc3ccccc3o2)nc(C)c1C do in these assays?
Luc counter: 11µM; ALDH1A1 inh: inactive; IMPase Li cell: inactive

Results for CCOc1ccc(-c2n[nH]c(=S)o2)cc1 ?
Luc counter: inactive; ALDH1A1 inh: inconclusive; IMPase Li cell: inactive

Results for Clc1ccc(OCc2nc(-c3ccncc3)no2)c(Cl)c1 ?
Luc counter: inactive; HPGD inh: 12.6µM; ALDH1A1 inh: inactive; Lamin A splicing: inconclusive; IMPase Li cell: inactive

How did N#Cc1cccc(NC(=O)N2CC3(CCN(C(=O)c4ccco4)CC3)C2)c1 do in these assays?
Luc counter: inactive; HPGD inh: inactive; ALDH1A1 inh: 9.5µM; IMPase Li cell: inactive

What do the screens show for `NC(=O)COC(=O)c1ccc(S(=O)(=O)NCc2ccco2)cc1`?
Luc counter: inactive; ALDH1A1 inh: inactive; Lamin A splicing: inconclusive; IMPase Li cell: inactive

How did CC(=O)Nc1c(O)nc(SCC(=O)Nc2ccc(C(C)=O)cc2)[nH]c1=O do in these assays?
Luc counter: inactive; HPGD inh: inactive; ALDH1A1 inh: 11µM; Lamin A splicing: inactive; IMPase Li cell: inactive

What do the screens show for `CC(C)CCn1c(SCc2ccc(Cl)cc2)nc2c1c(=O)[nH]c(=O)n2C`?
Luc counter: inactive; HPGD inh: 25.1µM; ALDH1A1 inh: 11.2µM; Lamin A splicing: inconclusive; IMPase Li cell: inactive

How did CCCCOc1ccc(C(=O)NCCc2csc(-c3ccc(OC)cc3)n2)cc1 do in these assays?
Lamin A splicing: inactive

What do the screens show for `COc1ccccc1/C=C(\NC(=O)c1ccc(OC)c(OC)c1)C(=O)Nc1cc([N+](=O)[O-])ccc1C`?
Luc counter: inactive; HPGD inh: inactive; ALDH1A1 inh: inactive; Lamin A splicing: inactive; IMPase Li cell: inactive

How did O=C(CSc1nc(C2CC2)nc2sc3c(c12)CCCC3)NCc1ccco1 do in these assays?
Luc counter: inactive; HPGD inh: inactive; ALDH1A1 inh: inactive; Lamin A splicing: inactive; IMPase Li cell: inactive

Results for O=C(NC(NNc1ccc([N+](=O)[O-])cc1)(C(F)(F)F)C(F)(F)F)c1ccc(Cl)cc1 ?
Luc counter: inactive; HPGD inh: 16µM; ALDH1A1 inh: inconclusive; Lamin A splicing: inactive; IMPase Li cell: inactive

Results for CC(C)(C)C1CCc2sc(C(=O)NNC(=O)CCl)cc2C1 (stereo not drawn) ?
Luc counter: inactive; ALDH1A1 inh: 3.2µM; IMPase Li cell: inactive

How did COc1ccc(-n2c(Cc3cccn3C)nnc2SCC(=O)Nc2cccc(C)c2C)cc1 do in these assays?
Luc counter: inactive; HPGD inh: inactive; ALDH1A1 inh: 14µM; Lamin A splicing: inactive; IMPase Li cell: inactive

How did CCNC(=O)/C=C/c1ccccc1[N+](=O)[O-] do in these assays?
Luc counter: inactive; ALDH1A1 inh: inactive; IMPase Li cell: inactive

Results for Cc1ccc2[nH]c3c(c2c1)CN(C(=O)CN1CC(C)OC(C)C1)CC3 (stereo not drawn) ?
Luc counter: inactive; HPGD inh: inactive; ALDH1A1 inh: 11µM; Lamin A splicing: inactive; IMPase Li cell: inactive

Results for CC1=NN(C(=O)c2ccoc2C)C(O)(C(F)(F)F)C1 (stereo not drawn) ?
ALDH1A1 inh: inactive

What do the screens show for `CCOC(=O)CC(=O)CSc1nc2sc(C)cc2c(=O)n1Cc1ccco1`?
Luc counter: inactive; HPGD inh: 28µM; ALDH1A1 inh: 0.56µM; Lamin A splicing: inactive; IMPase Li cell: inactive

What do the screens show for `CC(C)(CO)[C@H](O)C(=O)NCCC(=O)O`?
Luc counter: inactive; HPGD inh: inactive; ALDH1A1 inh: inactive; Lamin A splicing: inactive; IMPase Li cell: inactive

How did C=C1SC(=Nc2ccccc2Cl)N(C(=O)c2sc3ccccc3c2Cl)C1(C)C do in these assays?
ALDH1A1 inh: 23.8µM

How did FC(F)(F)c1cnc(Oc2ccc(-c3nnco3)cc2)c(Cl)c1 do in these assays?
Luc counter: inactive; HPGD inh: 11.2µM; ALDH1A1 inh: inactive; Lamin A splicing: inconclusive; IMPase Li cell: inactive

Source: PubChem BioAssay
